What is called inhibition is the drop in the measured response relative to a control, in per cent.

This note sets out measurements from ChEMBL document CHEMBL3433997, “St. Jude Leishmania screening dataset” (2016).

SMILES strings stand for the structures.

Solute carrier family 2, facilitated glucose transporter member 1 (Homo sapiens), sequence (P11166 whole entry): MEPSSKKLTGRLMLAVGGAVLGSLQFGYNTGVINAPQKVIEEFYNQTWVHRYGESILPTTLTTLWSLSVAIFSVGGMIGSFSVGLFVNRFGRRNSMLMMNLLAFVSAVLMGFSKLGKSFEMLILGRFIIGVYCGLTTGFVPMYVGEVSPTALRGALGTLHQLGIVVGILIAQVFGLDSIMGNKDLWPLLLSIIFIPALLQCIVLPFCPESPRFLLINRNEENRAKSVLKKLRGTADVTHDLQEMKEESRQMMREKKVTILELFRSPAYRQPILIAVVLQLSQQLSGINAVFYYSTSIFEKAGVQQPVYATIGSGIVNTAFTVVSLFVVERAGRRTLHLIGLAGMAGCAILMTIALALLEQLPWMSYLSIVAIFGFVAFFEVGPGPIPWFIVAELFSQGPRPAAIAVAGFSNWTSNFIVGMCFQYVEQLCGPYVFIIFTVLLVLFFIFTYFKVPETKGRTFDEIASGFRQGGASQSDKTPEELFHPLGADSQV

This test concerns the target Solute carrier family 2, facilitated glucose transporter member 1 (Homo sapiens) (UniProt P11166). Kind of test: ST_JUDE_LEISH: Cytotoxicity at 2uM final concentration against transgenic Leishmania Mexicana promastigotes LmGLUT1 that are glucose transport deficient and complemented with the human glucose transporter GLUT1. Activity is measured by DNA content using SYBR green in vitro. The test is classed as functional.
In the case of `CC1CCNc2ccc(Cc3cnc(N)nc3N)cc21` (stereo not given), the inhibition was determined as 2.12%. On to `N#Cc1ccc(CN2CCC(Oc3ccc(NC(=O)c4cccs4)cc3Cl)CC2)cc1`, for which the inhibition was found to be 5%. In the case of `Cc1ccc(O)cc1Nc1ccnc2cc(-c3csc(CN(C)CCN(C)C)n3)ccc12`, the inhibition was -0.07%. Turning to `CCN(CC)CCCN1CCN(C(=O)c2cccc(-c3noc(C(F)(F)F)n3)c2)CC1`, the inhibition worked out at 5.54%.

In the case of `Cc1ccc(Oc2c(-c3ccccc3CN3CCCC3CN(C)C)cnn(C)c2=O)cn1` (stereo not given), the inhibition stood at 6.33%. The same measure for `CC(C)c1ccc(CN2CCCCC(NC(=O)c3cc(-c4ccccc4F)cs3)C2)cc1` (stereo not given): 8.71%; for `CN1CC[C@@H](Oc2cc(CNC(=O)c3ccc(-c4ccc(Cl)cc4)s3)ccc2C(F)(F)F)C1`: -1.97%; for `Cc1ccc(C(=O)Nc2cc(S(=O)(=O)N3CCCC3)ccc2OCC(F)(F)F)cc1`: 3.23%. The same measure for `CC1CN(c2cnn(C/C=C/c3ccc(NC(=O)c4ccc(Cl)cc4)cc3)c(=O)c2Cl)CC(C)N1` (stereo not given): -0.22%. The same measure for `COc1cc(C(=O)Nc2ccc(-c3nc4ccccc4[nH]3)cc2)cc(OC)c1OC`: 2.49%. Consider `COc1cc(NCC(O)CNc2cc(OC)c3ccccc3n2)nc2ccccc12`, for which the inhibition is 33.2%. The value for `CC1CN(c2ccc3occ(C(=O)Nc4ccc(-c5ccncc5)c(Cl)c4)c3c2)CC(C)N1C` (stereo not given) was 5.54%; that for `Cc1ccc(NC(=O)c2ccc3ncccc3c2)cc1OC1CCN(C(C)C)C1` (stereo not given) was 8.85%.

Take `Oc1ccc(CCNCCCCCCNCCc2ccc(-c3ccccc3)cc2)cc1O`: the inhibition stood at 1.33%. The value for `COc1ccccc1N1CCN(C(C(=O)NCc2ccc3c(c2)OCO3)c2ccc3c(c2)OCCCO3)CC1` (stereo not given) was 1.2%. The value for `Cc1cccc2nc(-c3ccc(-c4ccc(CN5CCN(c6ccc(C#N)cn6)CC5)cc4)s3)[nH]c12` was 5.16%. The same measure for `Cc1cccc2nc(-c3ccc(-c4cccc(NC(=O)Nc5cccc(C#N)c5)c4)cc3)[nH]c12`: 0.79%. Consider `COc1cccc(CNC(=O)c2ccnc(-c3ccc(CNCCOc4ccccc4)cc3)c2)c1`, for which the inhibition worked out at 1.12%. The same measure for `CCc1cn2c3c(cc(C(=O)N[C@@H](Cc4cccc(F)c4)[C@H](O)CNC4CCCCC4)cc13)N(C)S(=O)(=O)CC2`: -0.36%.

For the compound `c1ccc2c(c1)ncn2-c1ccnc(Nc2ccncc2)n1`, the inhibition amounted to 6.4%.

Regarding `Cc1cc(=NN=Cc2ccc(F)cc2)c2cc(C(F)(F)F)ccc2[nH]1`, the inhibition was 2.35%. With `CCN(CC)c1ccc2nc(N)nc(N)c2c1`, the inhibition is 8.53%. The same measure for `CCCCN1Cc2c(n(CC(=O)Nc3ccccc3)c3cc(-c4ccccc4)nn3c2=O)C1=O`: 1.25%; for `N#CCCN1CCN(Cc2cccc(-c3ccc(-c4nc5cc(C(F)(F)F)ccc5[nH]4)cc3)c2)CC1`: 3.02%; for `COC(=O)c1ccc2nc(-c3ccc(/C=C/C(=O)NC4CCN(Cc5ccccc5)CC4)cc3)[nH]c2c1`: 0.71%.

As to `CC(C)COc1ccc(Cl)cc1Cc1ccc(-c2nc3cc(CCN(C)C)ccc3[nH]2)o1`, the inhibition came to 2.44%.

As for `CN1CCCN(Cc2ccc(-c3ccc(NS(=O)(=O)c4cccc5cccnc45)cc3)cc2)CC1`, the inhibition was determined as 5.67%. On to `Cc1cc(N[C@@H](Cc2ccccc2)C(=O)NCCOc2ccccc2)nc(NCC2CCCCC2)n1`, for which the inhibition stood at 6%. The same measure for `COc1ccc2[nH]c(C)cc(=NN=Cc3ccc(F)cc3)c2c1`: 4.47%; for `Cc1sc(N2CCN(C)CC2)nc1C(=O)Nc1ccc(F)cc1C(F)(F)F`: 4.38%; for `O=c1[nH]nc(-c2ccc(N3CCCC3)c([N+](=O)[O-])c2)c2ccccc12`: 2.71%.

Regarding `NC1CCN(Cc2ccc(-c3cccc(-c4nc5ccccc5[nH]4)c3)cc2)C1` (stereo not given), the inhibition worked out at 5.49%. Turning to `CC(CN(C)C)C(=O)Nc1cccc(-c2ccc(-c3nc4ccccc4[nH]3)cc2)c1` (stereo not given), the inhibition worked out at 12.2%. The value for `COc1cccc(Nc2nc(N)c3ccccc3n2)c1` was 22.4%. The same measure for `O=C(Nc1cccc(OC2CCN(Cc3ccc(F)cc3)CC2)c1)c1ccc(C(F)(F)F)cc1`: 0.28%.

As for `Oc1ccc(CCNCCCCCCNCCCc2ccc(Cl)cc2)cc1O`, the inhibition came to 2.83%. Turning to `O=C(Nc1ccccc1O)c1ccc(Oc2cccc(C(=O)Nc3ccccc3O)c2)cc1`, the inhibition was 3.99%.

As for `Cc1ccccc1C1CCN(C2CCC(NC(=O)/C=C/c3cc(F)ccc3F)CC2)CC1` (stereo not given), the inhibition is 1.51%. On to `CC(C)N1CCN(c2ccc(OCCCN3CCN(c4cccc(Cl)c4Cl)CC3)c(C(F)(F)F)c2)CC1`, for which the inhibition was found to be 2.24%. The same measure for `COc1ccc(NC(=O)Nc2cc(C)nc3ccccc23)cc1Cl`: 9.47%.
